Shiga toxin inh – A qHTS for Small Molecule Inhibitors of Shiga Toxin; Vero cells, Shiga toxin protein synthesis inhibition reporter; inhibition, % at 38.7 µM; 290,000 compounds, 9.2% hits; AID 2315, 2010; in the data active = inhibition mostly above about 28%, no sharp cut-off; inactive = mostly below about 43%; also: 0% is about no effect
Pf growth 96h – Primary qHTS for delayed death inhibitors of the malarial parasite plastid, 96 hour incubation | P. falciparum luciferase reporter growth, 96 h | Potency, µM (highest dose often 28.7 µM), inactives show at the top dose activity change, negative = inhibition, usual class: inhibitors | 320,000 compounds, 6.9% hits | AID 504834, 2011; also: potency is read from the fitted curve at half-maximal effect; % is scaled to controls: 0 for no effect and ±100 for the full control effect
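P. falciparum expressing integrated firefly luciferase grown in erythrocytes (2% hematocrit, 0.05% parasitemia final) with compounds for 96 hours at 37 C, 5% CO2. Growth inhibition read as loss of luminescence after adding luciferase detection reagent.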
HCV inhibitor – qHTS Assay for Inhibitors of Hepatitis C Virus (HCV). Potency, µM (doses to about 41.8 µM), inactives show at the highest dose activity change, negative = inhibition, usual class: inhibitors. Huh7.5.1 HCVcc-Cre infection, luciferase reporter, 44 h. 340,000 compounds, 3.4% hits; also: potency is read from the fitted curve at half-maximal effect; % is scaled to controls: 0 for no effect and ±100 for the full control effect
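Compounds are dispensed onto cells plated 4 h earlier at 1,000 per well, with HCVcc-Cre virus (about 0.5 moi) added next. Following 44 h of culture, luminescent signal is measured for 15 sec after 15 min with substrate at room temperature.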
CHX counter – Cycloheximide Counterscreen for Small Molecule Inhibitors of Shiga Toxin | cell reporter, cycloheximide protein synthesis inhibition counterscreen | max response, % | 300,000 compounds, 12% hits | AID 2314, 2010; in the data active = max response mostly above about 13%, no sharp cut-off; inactive = mostly below about 14%; also: read at 38.3 µM for the half of the compounds with a filed dose; 0% is about no effect
HCMV antiviral – qHTS Assay for inhibitors of the human cytomegalovirus (HCMV); HFF cells, HCMV-luciferase reporter, 72 h; hits give low values; activity change, negative = inhibition, % at 57.5 µM; 410,000 compounds, 4.5% hits; AID 1259415, 2018; in the data active = activity change below about -60%; inconclusive = no clear call, values can overlap the other calls; inactive = above about -39%; also: % is scaled to controls: 0 for no effect and ±100 for the full control effect
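After 16 h attachment at 37C, HFF cells received test compound and HCMV-luciferase (1 PFU/cell); reporter luminescence read 72 h later, data normalized against buffer-only and known inhibitor Salinomycin.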
Pf growth 48h – Primary qHTS for delayed death inhibitors of the malarial parasite plastid, 48 hour incubation; P. falciparum luciferase growth in erythrocytes, 48 h; Potency, µM (top dose mostly 28.7 µM), for the others: top-dose activity change, negative = inhibition, hits mostly inhibitors; 310,000 compounds, 5.9% hits; AID 504832, 2011; also: potency is read from the fitted curve at half-maximal effect; % is scaled to controls: 0 for no effect and ±100 for the full control effect
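Luciferase-expressing P. falciparum in infected erythrocytes (2% hematocrit, 0.1% parasitemia final) in RPMI 1640/0.5% Albumax were exposed to compound for 48 hours at 37 C, 5% CO2; growth read as luminescence.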
* = called active by the depositor; ? = inconclusive; / = not tested or not shown; [ ] = remark or other dose. Rows were chosen to be rich in hits. Some 21% of all compounds tested hit in one or more screens of this group. Unless noted, calls follow the shape of the dose curve; as a rule, active = well fitted inhibition curve with a large enough effect; inconclusive = small, poorly fitted or top-dose-only effect, or another doubt; inactive = no such curve, though single readings can be large or run the other way.

SMILES	Shiga toxin inh	Pf growth 96h	HCV inhibitor	CHX counter	HCMV antiviral	Pf growth 48h
Cn1cnc(S(=O)(=O)N[C@H]2CC[C@@]34CCCN3C(=O)CCC[C@H]4[C@H]2Cc2ccccc2)c1	/	/	/	/	7	/
O=C(Nc1cc(C(F)(F)F)ccc1Cl)c1cc(-c2ccc3c(c2)OCCO3)on1	/	/	/	/	6	/
COc1ccc(CNC(=O)C[C@H]2C(=O)N(Cc3ccc(OC)cc3)C[C@@H]2Cc2ccccc2)cc1	-5	?	?	1	-24	?
COc1cccc2cc(C(=O)NCc3ccco3)c(=O)oc12	74*	-15%	19%	34*	?	11%
CC(=O)c1cccc(NC(=O)c2c(C)nn(-c3ccccc3)c2Cl)c1	16	?	-20%	9	-22	-10%
O=C(CSc1nnc(COc2ccc(Cl)cc2)o1)N1c2ccccc2CCc2ccccc21	-4	?	10µM*	-1	-16	?
CCCCC/C=N/NC(=O)c1[nH]c2ccc([N+](=O)[O-])cc2c1C	-10	10µM*	?	0	-25	?
O=C(CSCc1ccc(F)cc1)Nc1ccc(F)cc1	19	6.6µM*	10%	17	-16	1%
O=C(NCc1nc2ccccc2[nH]1)c1ccccc1F	72*	4%	5%	33*	31	70%
CCOC(=O)c1c(-c2ccccc2)csc1NC(=O)c1nc(S(=O)(=O)CC)ncc1Cl	/	/	/	/	-98*	/
CCc1cc(=O)oc2cc(OCC(=O)N3CCc4ccccc43)ccc12	-11	75%	/	-1	/	20%
Cn1c(=O)c2cc(NC(=O)NCc3ccc(F)cc3)ccc2n1C/C=C/c1ccccc1	/	/	/	/	-63*	/
CC(C)(C)c1ccc(-c2noc(-c3ccno3)n2)cc1	82*	304%	7%	51*	46	439%
CCc1ccc(NC(=O)CSc2nncn2-c2cccnc2)cc1	151*	42%	15%	32*	39	56%
O=C(Cc1ccccc1)N/N=C/c1ccc(OC(=O)/C=C\c2ccco2)cc1	49*	-20%	-5%	29*	-13	7%
Cc1noc(C)c1-c1ccc2ncnc(NCc3cccc(Cl)c3)c2c1	9	/	/	7	/	/
CSc1nsc(SCC(=O)Nc2ccccc2C(=O)O)n1	44*	-25%	13%	19*	-4	16%
CC(C)(C)NC(=O)c1ccc2c(c1)C1C3CCC(C3)C1C(c1ccccc1)N2 (stereo not drawn)	-1	18%	-1%	-5	?	?
CCOc1ccc(S(=O)(=O)N2CCN=C2c2ccccc2)cc1	-3	?	-10%	-2	-5	-1%
O=[N+]([O-])c1cc(-c2nc(-c3ccncc3)no2)cc([N+](=O)[O-])c1	2	1.9µM*	?	-3	45	?
N#Cc1ccsc1NC(=O)c1ccc2ncsc2c1	/	/	/	/	39	/
COc1ccc(N(CC(=O)Nc2ccc3c(c2)OCO3)S(=O)(=O)c2ccc(F)cc2)cc1	11	-15%	?	10	-76*	0%
COc1ccc(/C(C)=N/Nc2nccnc2Cl)cc1	/	110%	-7%	/	-7	-61%
COc1ccccc1N1CCN(C(=O)Cn2ncc3ccsc3c2=O)CC1	/	/	/	/	0	/
CC(C)c1ccc(N2C=Nc3ccc(C(C)C)cc3C2)cc1	52*	?	?	19*	-32	?
SMILES	Shiga toxin inh	Pf growth 96h	HCV inhibitor	CHX counter	HCMV antiviral	Pf growth 48h
CCN1C(=O)S/C(=C\c2ccc(N3CCOCC3)cc2C)C1=O	133*	298%	?	27*	142	167%
COc1ccc(S(=O)(=O)N(C)C)cc1NC(C)C(=O)Nc1cccc(C#N)c1 (stereo not drawn)	8	?	-7%	-2	10	2.9µM*
CC(C)[C@H](NC(=O)OCc1ccccc1)C(=O)OCC(=O)Nc1ccc(N2CCOCC2)cc1	/	31%	-20%	/	?	8%
CCOC(=O)c1sc(=N)n(-c2ccc(OC)cc2)c1C	102	7%	-29%	28*	43	49%
COC(=O)c1ccc2c(c1)NC1=C(C(=O)CC(C)(C)C1)C(c1ccncc1)N2 (stereo not drawn)	84*	-60%	16%	42*	-20	30%
CN(C)CCN(C(=O)COc1ccc(Cl)cc1)c1nc2cc3c(cc2s1)OCO3	-2	?	7%	22*	83	53%
CCN(CC)c1nc2nonc2nc1N(CC)CC	-6	4.7µM*	7%	-2	-17	-22%
O=C(CN1C(=O)c2ccccc2S1(=O)=O)Nc1ccccc1C(=O)NCc1ccco1	-3	/	7%	-3	42	5%
Cc1cc(C)cc(-c2nc(-c3ccncc3)no2)c1	65	?	-18%	11*	69	/
O=C(Cc1ccccc1)Nc1ccc2oc(-c3ccncc3)nc2c1	33	-11%[5.75 µM]	-17%	15	-20	-5%
Cc1ccc(C(=O)N2CCc3ccccc32)o1	98*	41%	9%	57*	76	151%
Cn1c(=O)c2c(nc(NCc3cccnc3)n2Cc2ccc(Cl)cc2)n(C)c1=O	-25	?	-9%	-6	158	/
CCOc1cc(C(=O)N=c2sccn2C)ccc1OC(F)F	71	-11%	?	35*	39	-7%
COc1ccc(C(=O)Nc2nc3ccccc3[nH]2)cc1	-10	-85%	-13%	-8	-33	-59%
O=C(NCCOCCn1c(=O)oc2ccccc21)Nc1ccc(F)cc1F	/	/	/	/	5	/
